Values joined by “and” are separate entries in the source; they are usually repeats but may differ in a detail not shown here. Identical values can stand only once. Compounds without any hit were thinned out: in the full panel of roughly 83,000, 20% have a hit.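 The test compound was applied at a single concentration to cells in 96-well plates for 48 hours, and percent growth was recorded.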 Values without a mark were called inactive. Active and inactive are the calls of the source. How the source made its calls: active means growth percent below 10; inactive means the rest.
What follows are compounds tested on MDA-MB-468 breast (assay: NCI-60 one-dose screen, 48 h (100 = growth as untreated, 0 = no growth, -100 = all killed)). Details: 10 µM unless noted.

| Structure (SMILES) | growth |
| --- | --- |
| O=C1C=CC(=O)N1CCCCCCCCCCN1C(=O)C=CC1=O | 70.9% |
| CCCCn1cnc2c(Sc3c([N+](=O)[O-])ncn3C)nc(N)nc21 | 96.9% |
| CON1CCC[C@]2(C)[C@H]3CC[C@@H]4[C@H]5[C@@H](O)C(C)(C)CC[C@]5(CO)CC[C@@]4(C)[C@]3(C)CC[C@H]2C1(C)C | 114% |
| O=C(Nc1nc(-c2ccccc2)cc(-c2ccc(Cl)cc2)n1)c1ccncc1 | 106% |
| C=CCc1c(O)c(C(=O)/C=C/c2ccc(Cl)cc2)c(OC)c2ccoc12 | 19.9% |
| COC1C(O)CC(OC2CC(OC3CC(O[C@@H]4C(=O)c5c(cc6cc(OC7CC(OC8CC(O)C(O)C(C)O8)C(O)C(C)O7)c(C)c(O)c6c5O)CC4[C@H](OC)C(=O)C(C)=O)OC(C)C3O)OC(C)C2O)OC1C (stereo not given in full) | -64.7% (active) |
| Oc1cccc2oc(=S)[nH]c12 | 105% |
| N#Cc1ccc(NC(=O)Nc2cccc(C#N)c2)cc1 | 46.5% |
| CCOC(=O)c1cc(-c2ccc([N+](=O)[O-])cc2)n(-c2ccc(C(=O)O)c(O)c2)c1C | 58.8% |
| CC(C)C1=NOC(=O)C1=Cc1cn(-c2ccccc2)nc1-c1cccc([N+](=O)[O-])c1 | 86.6% |
| O=Nc1c(-c2cccc([N+](=O)[O-])c2)nc2ncccn12 | 17.4% |
| C[C@@H]1CCC2=C(CCC[C@]2(C)C(=O)O)[C@@]1(C)CCc1ccoc1 | 95.4% |
| Nc1ccc(-n2c(=O)oc3ccc(Cl)cc3c2=O)c(Cl)c1 | -6.87% (active) |
| OCc1n(Cc2ccc3ccccc3c2)cc[n+]1Cc1ccc2ccccc2c1 | -29% (active) |
| c1ccc(-c2nc([P+](c3ccccc3)(c3ccccc3)c3ccccc3)c(N3CCOCC3)o2)cc1 | -22.5% (active) |
| O=c1c2ccccc2nc(COc2ccccc2)n1/N=C/C=C/c1ccccc1 | 89.1% |
| COc1ccc([C@H]2[C@H](O)C(=O)N2c2cc(OC)c(OC)c(OC)c2)cc1Cl | 10.9% |
| Cc1ccc(-c2csc(NC(=O)CCCCl)n2)cc1 | 93.3% |
| O=c1cc(-c2nccc3c2[nH]c2ccccc23)c2cc(Cl)ccc2o1 | 2.37% (active) |
| COc1cc(C)cc2oc3oc(=O)c(-c4csc(-c5cc6ccccc6oc5=O)n4)cc3c(=O)c12 | 102% |

| Structure (SMILES) | growth |
| --- | --- |
| CCc1ccc(OCc2ccccc2C(=O)Nc2ccc3nc(C)cc(N)c3c2)cc1 | -58.4% (active) |
| C/C(=C(/c1ccc(Cl)cc1)c1ccc(OCCN2CCCCC2)cc1)c1ccccc1 | 90.6% |
| COc1ccccc1OCC(O)CO (stereo not given) | 114% and 92.9% |
| Cc1n(Cc2ccc3ccccc3c2)c2ccccc2[n+]1Cc1ccc2ccccc2c1 | -60.8% (active) |
| O=[N+]([O-])c1ccc(N=Nc2cc(S(=O)(=O)O)c3cccc(S(=O)(=O)O)c3c2O)cc1 | 118% |
| CCn1c(O)c(/C=N/NC(=O)C(C)c2ccc(CC(C)C)cc2)sc1=S (stereo not given) | 6.34% (active) |
| CCCCCc1c(C)[nH]c(/C=c2\[nH]/c(=C3/C=c4ccccc4=N3)cc2OC)c1C | -63.8% (active) |
| Cc1ccc(O)c(C(=O)c2ccccc2Cl)c1 | 106% |
| c1cc(OCCN2CCCCC2)cc(-c2n[nH]c3ccc(-c4ncn[nH]4)cc23)c1 | 93% |
| COc1ccc(OC)c(-c2c(C#N)c(-c3ccco3)nc3c2c(-c2ccccc2)nn3-c2ccccc2)c1 | 98.4% |
| Cc1ccc(C(=O)c2ccc(CC(=O)N/N=C/c3ccc(O)cc3O)n2C)cc1 | 46.8% |
| CC(C)NC(=O)c1cc(-c2ccc(NC(=O)Nc3ccc(F)c(C(F)(F)F)c3)cc2)nc2cccnc12 | 81.4% |
| O=C(O)CCNC1CCCCC1 | 93.1% |
| CC(=O)c1c(C)[nH]c(-c2nc3ccc(N4CCN(C)CC4)cc3[nH]2)c1-c1ccc2c(c1)OCCO2 | 12.6% |
| O=C(O)c1cn(C2CC2)c2cc(N3CCN(Cc4nnc(Nc5ccccc5)o4)CC3)c(F)cc2c1=O | 114% |
| Cn1c(/C=C(\C#N)c2ccccc2)nc2c(N3CCOCC3)nc(Cl)nc21 | -47.9% (active) |
| Cc1c(Cl)cccc1NC(=O)c1sc2nc3c(cc2c1N)CCCCCC3 | 26.5% |
| N#Cc1c(-c2ccccc2)cc(-c2ccccc2)n(CCCC(=O)NO)c1=O | 33.3% |
| CCOC(=O)c1ccc(C(C)(C)C)cc1 | 107% |
| CC[C@H](C)[C@H](N)C(=O)O | 99.9% |

Source: PubChem BioAssay (NCI)
